Results: PubChem BioAssay (NCATS)
Where “and” joins values, the source holds several entries; their conditions need not be identical. Equal values may be shown once. Results filed as inconclusive are left out. Entries that show only a call come without a potency. Calls of active or inactive are those of the source. Unless noted, calls come from the whole dose curve.

Key:
[1] = target: Vitamin D3 receptor (Homo sapiens) (UniProt P11473); test: qHTS assay for small molecule agonists of vitamin D receptor signaling (AID 588543)
Chain of Vitamin D3 receptor (Homo sapiens) (P11473 whole entry, looked up): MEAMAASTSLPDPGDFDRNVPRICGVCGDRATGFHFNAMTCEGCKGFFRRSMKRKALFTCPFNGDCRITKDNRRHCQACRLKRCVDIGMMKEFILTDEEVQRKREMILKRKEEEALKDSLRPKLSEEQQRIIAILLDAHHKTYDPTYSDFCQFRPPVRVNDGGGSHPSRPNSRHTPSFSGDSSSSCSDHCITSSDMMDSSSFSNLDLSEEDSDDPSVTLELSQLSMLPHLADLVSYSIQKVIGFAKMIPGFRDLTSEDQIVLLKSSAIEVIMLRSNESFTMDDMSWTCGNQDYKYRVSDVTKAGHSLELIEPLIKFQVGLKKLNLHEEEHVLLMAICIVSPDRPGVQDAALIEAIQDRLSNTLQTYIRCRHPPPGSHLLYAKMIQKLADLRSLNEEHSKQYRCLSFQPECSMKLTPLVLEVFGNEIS
Outline: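 GeneBLAzer VDR-UAS-bla HEK293T cells in 2% charcoal-stripped FBS medium were dosed with compound titrations for 16 h at 37 °C; CCF4 β-lactamase readout (405 nm ex, 460/530 nm em). EC50 and efficacy from Hill fits, normalized to 50 nM calcitriol (100%) and DMSO (0%).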

[2] = qHTS assay for small molecule agonists of retinoid X receptor alpha signaling (AID 588544); conditions: HEK293T RXRa-UAS-bla, beta-lactamase reporter, 18 h; 530 nm emission
[3] = target: Retinoic acid receptor RXR-alpha (Homo sapiens) (UniProt P19793); test: as above
Chain of Retinoic acid receptor RXR-alpha (Homo sapiens) (P19793 whole entry, looked up): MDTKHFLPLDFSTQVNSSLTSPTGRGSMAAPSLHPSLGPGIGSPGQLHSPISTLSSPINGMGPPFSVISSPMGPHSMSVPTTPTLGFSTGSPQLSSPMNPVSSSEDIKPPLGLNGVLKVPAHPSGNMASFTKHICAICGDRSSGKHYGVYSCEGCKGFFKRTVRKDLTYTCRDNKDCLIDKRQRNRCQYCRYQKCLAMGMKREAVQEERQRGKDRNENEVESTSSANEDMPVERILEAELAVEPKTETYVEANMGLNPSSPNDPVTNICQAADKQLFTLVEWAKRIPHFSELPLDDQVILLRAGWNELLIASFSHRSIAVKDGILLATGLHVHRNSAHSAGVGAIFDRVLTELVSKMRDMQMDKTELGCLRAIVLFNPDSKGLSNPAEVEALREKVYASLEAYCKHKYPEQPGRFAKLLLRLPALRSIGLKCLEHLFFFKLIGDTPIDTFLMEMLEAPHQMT

[4] = target: Thyroid hormone receptor beta (Homo sapiens) (UniProt P10828); test: qHTS assay for small molecule agonists of thyroid hormone receptor beta signaling (AID 588545)
Chain of Thyroid hormone receptor beta (Homo sapiens) (P10828 whole entry, looked up): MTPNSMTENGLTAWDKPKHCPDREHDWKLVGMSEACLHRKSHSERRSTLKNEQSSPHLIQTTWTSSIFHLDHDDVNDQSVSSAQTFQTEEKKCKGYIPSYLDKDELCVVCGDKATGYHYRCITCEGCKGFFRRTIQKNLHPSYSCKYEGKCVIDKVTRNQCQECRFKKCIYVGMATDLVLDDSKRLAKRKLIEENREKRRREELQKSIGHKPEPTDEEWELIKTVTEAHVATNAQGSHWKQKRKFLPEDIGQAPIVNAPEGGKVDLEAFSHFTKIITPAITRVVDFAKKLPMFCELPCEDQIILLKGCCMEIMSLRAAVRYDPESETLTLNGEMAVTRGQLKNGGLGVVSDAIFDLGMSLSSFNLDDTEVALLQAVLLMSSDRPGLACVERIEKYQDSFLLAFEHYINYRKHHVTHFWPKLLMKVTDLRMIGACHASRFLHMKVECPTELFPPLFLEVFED
Outline: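 Compounds were tested as agonists in TR-UAS-bla-GripTite HEK 293 cells. After 18 hrs at 37 C, CCF4 substrate was added and fluorescence read after 2 hrs at room temperature.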

[5] = qHTS assay for small molecule antagonists of retinoid X receptor alpha signaling (AID 588546; active = well fitted inhibition curve with a large enough effect in the signal ratio, with a control signal flat, not every such curve was filed as active; the % refers to the signal ratio;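 note: cells stimulated with 9-cis-retinoic acid as agonist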); conditions: HEK293T RXRa-UAS-bla, beta-lactamase ratio, antagonist mode; measured here: W530 green channel, cytotoxicity proxy
Outline: (§1)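 Beta-lactamase reporter inhibition, read as CCF4 fluorescence ratio (ex 405, em 460/530 nm) after 2 h at RT. HEK293T UAS-bla cells, 2500/well, were stimulated with 9-cis-RA at 500 or 100 nM final alongside test compound for 18 h at 37 C.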

[6] = target: Retinoic acid receptor RXR-alpha (Homo sapiens) (UniProt P19793); test: as above; conditions: HEK293T RXRa-UAS-bla, beta-lactamase ratio, antagonist mode
Outline: as §1

[7] = target: Thyroid hormone receptor beta (Homo sapiens) (UniProt P10828); test: qHTS assay for small molecule antagonists of thyroid hormone receptor beta signaling (AID 588547; active = well fitted inhibition curve with a large enough effect in the signal ratio, with a control signal flat, not every such curve was filed as active; the % refers to the signal ratio;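 note: cells stimulated with 0.4 nM T3 agonist during compound exposure; series mostly up to about 77 µM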); conditions: TR-UAS-bla HEK293, beta-lactamase ratio, antagonist mode, 18 h
Outline: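 TR-UAS-bla GripTite HEK293 cells in 2% charcoal/dextran FBS medium were preincubated 4 h at 37 C, given compound (0.59 nM to 92 uM) plus 0.4 nM T3 (final) for 18 h, then CCF4 for 2 h at RT; Hill fit gave IC50.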

[8] = target: Voltage-gated inwardly rectifying potassium channel KCNH2 (Homo sapiens) (UniProt Q12809); test: qHTS Assay for Small Molecule Inhibitors of the Human hERG Channel Activity (AID 588834; active = well fitted inhibition curve with a large enough effect;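 note: top concentration of the series differs between compounds; lower thallium flux fluorescence means stronger hERG block; nearly all actives have a fitted effect of over 50% in size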)
Chain of Voltage-gated inwardly rectifying potassium channel KCNH2 (Homo sapiens) (Q12809 whole entry, looked up): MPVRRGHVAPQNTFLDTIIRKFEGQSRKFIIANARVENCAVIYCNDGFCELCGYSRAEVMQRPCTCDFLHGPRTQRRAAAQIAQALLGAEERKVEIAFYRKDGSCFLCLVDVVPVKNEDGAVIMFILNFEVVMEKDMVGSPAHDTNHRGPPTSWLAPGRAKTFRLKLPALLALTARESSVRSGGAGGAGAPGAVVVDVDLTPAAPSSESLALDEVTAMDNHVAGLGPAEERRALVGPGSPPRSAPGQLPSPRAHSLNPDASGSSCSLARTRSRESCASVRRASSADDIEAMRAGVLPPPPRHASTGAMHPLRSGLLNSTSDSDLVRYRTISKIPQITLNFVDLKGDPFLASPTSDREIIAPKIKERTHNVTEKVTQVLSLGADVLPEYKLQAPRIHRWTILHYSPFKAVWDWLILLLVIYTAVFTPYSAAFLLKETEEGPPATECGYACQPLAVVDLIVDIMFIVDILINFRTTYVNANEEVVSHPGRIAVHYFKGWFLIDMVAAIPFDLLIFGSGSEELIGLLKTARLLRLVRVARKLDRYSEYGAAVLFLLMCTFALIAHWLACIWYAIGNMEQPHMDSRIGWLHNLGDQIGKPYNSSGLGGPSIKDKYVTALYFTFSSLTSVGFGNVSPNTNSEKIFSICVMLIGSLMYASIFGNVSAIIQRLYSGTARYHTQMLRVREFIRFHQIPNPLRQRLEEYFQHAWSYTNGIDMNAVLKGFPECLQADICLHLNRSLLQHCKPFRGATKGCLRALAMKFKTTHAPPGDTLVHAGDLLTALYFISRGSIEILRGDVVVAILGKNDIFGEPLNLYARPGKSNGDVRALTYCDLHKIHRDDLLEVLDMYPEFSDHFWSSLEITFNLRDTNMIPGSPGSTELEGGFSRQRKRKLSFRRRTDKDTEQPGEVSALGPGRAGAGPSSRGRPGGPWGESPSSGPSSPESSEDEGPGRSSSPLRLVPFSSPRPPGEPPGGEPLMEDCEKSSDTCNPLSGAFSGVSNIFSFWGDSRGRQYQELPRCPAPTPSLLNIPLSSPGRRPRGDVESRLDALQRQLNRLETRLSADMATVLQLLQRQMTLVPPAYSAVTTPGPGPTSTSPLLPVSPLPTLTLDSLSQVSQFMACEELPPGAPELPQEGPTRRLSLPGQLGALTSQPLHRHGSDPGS
Outline: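 U2OS cells transduced with hERG via BacMam (MOI ~100), plated 2000/well, loaded with FluxOR thallium dye, compound ~10 min, then stimulation buffer; fluorescence decrease read kinetically; AC50 from Hill fits.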

[9] = target: Luciferin 4-monooxygenase (Photinus pyralis) (UniProt P08659); test: Biochemical firefly luciferase enzyme assay for NPC (AID 624030; active = well fitted inhibition curve with a large enough effect;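 note: purified P. pyralis luciferase at 10 nM with luciferin and ATP substrate; series mostly up to about 59 µM; nearly all actives have a fitted effect of over 70% in size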)
Chain of Luciferin 4-monooxygenase (Photinus pyralis) (P08659 whole entry, looked up): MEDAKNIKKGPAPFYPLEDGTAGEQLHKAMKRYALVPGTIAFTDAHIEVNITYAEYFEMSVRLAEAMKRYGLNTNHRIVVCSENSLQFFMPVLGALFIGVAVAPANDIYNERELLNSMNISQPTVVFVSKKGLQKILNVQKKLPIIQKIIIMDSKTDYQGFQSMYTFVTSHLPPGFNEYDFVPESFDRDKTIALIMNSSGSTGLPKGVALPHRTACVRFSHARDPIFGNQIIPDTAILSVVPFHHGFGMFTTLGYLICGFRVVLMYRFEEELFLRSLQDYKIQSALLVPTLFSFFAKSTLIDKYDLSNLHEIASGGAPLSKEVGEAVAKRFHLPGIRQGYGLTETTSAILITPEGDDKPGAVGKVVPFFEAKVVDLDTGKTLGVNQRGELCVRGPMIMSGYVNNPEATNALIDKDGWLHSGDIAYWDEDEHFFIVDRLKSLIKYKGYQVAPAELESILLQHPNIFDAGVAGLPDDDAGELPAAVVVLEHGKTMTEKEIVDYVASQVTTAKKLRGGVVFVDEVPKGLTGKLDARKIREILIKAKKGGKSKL
Outline: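 Counter-screen for direct inhibition of the luciferase enzyme by approved-drug library compounds, run at 10 nM enzyme in 50 mM Tris acetate (final). Luminescence was read within 5 min of enzyme-buffer addition and normalized to PTC124 versus DMSO (0%).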

Row | SMILES | outcome [1] | max response [2] | outcome [3] | outcome [4] | max response [5] | max response [6] | activity change % (negative = inhibition) [7] | Potency [8] | Potency [9]
1 | O=C(O)[C@H](O)[C@@H](O)[C@H](O)[C@H](O)CO | inactive | -12.4% | inactive | inactive | -7.65% | 4.17% (inactive) | 19.6% (inactive) | inactive | inactive
2 | COc1cc(CNC(=O)CCCC/C=C/C(C)C)ccc1O | inactive | 3.03% and 16.9% | inactive | inactive | 9.1% | 4.06% (inactive) | 11.7% (inactive) and 10.6% (inactive) | inactive | inactive
3 | CCCOC(=O)c1ccc(O)cc1 | inactive | -11.1% and -2.66% and -11% | inactive | inactive | -12% and 3.27% and -2.1% | -6.42% (inactive) and -2.27% (inactive) and -9.81% (inactive) | -17.9% (inactive) and -8.82% (inactive) and 6.79% (inactive) | inactive | inactive
4 | CCCCCCCCCCCCCCCC(=O)OC(C)C | inactive | 0.385% | inactive | inactive | -10.7% | 8.58% (inactive) | -1.02% (inactive) | inactive | inactive
5 | c1cnc2c(c1)ccc1cccnc12 | inactive |  |  |  |  |  | -10.3% (inactive) | inactive | 
6 | c1ccc2sc(SN3CCOCC3)nc2c1 |  |  |  |  |  |  |  | inactive | 
7 | Oc1ccccc1O | inactive | 7.41% | inactive | inactive |  |  | -12.3% (inactive) | inactive | 
8 | Nc1nc2ccc([N+](=O)[O-])cc2s1 | inactive |  |  |  | 0.666% | 16.9% (inactive) | -2.47% (inactive) | inactive | 
9 | CN(C)c1ccc(N=NS(=O)(=O)O)cc1 | inactive | -5.77% | inactive | inactive | -9.95% and 2.36% | -16.5% (inactive) and -8.55% (inactive) | -11.7% (inactive) | inactive | 
10 | NCCO |  | -11.3% | inactive |  | -11.1% | 21.6% (inactive) | -5.7% (inactive) | inactive | inactive
11 | O=C(O)/C=C\C(=O)O | inactive | -5.8% | inactive | inactive | 0.438% | 2.25% (inactive) | -2.36% (inactive) |  | 
12 | CC(=O)[C@]1(O)Cc2c(O)c3c(c(O)c2[C@@H](O[C@H]2C[C@H](N)[C@H](O)[C@H](C)O2)C1)C(=O)c1c(O)cccc1C3=O |  |  |  |  |  |  |  | inactive | 
13 | CN(C)CCC(c1ccc(Cl)cc1)c1ccccn1 (stereo not drawn) |  | 8.67% | inactive | inactive | -0.244% | -3.52% (inactive) | -21.7% (inactive) |  | inactive
14 | Nc1ccn([C@@H]2O[C@H](CO)[C@@H](O)[C@@H]2O)c(=O)n1 |  |  |  |  |  |  |  | inactive | 
15 | NC(CCCP(=O)(O)O)C(=O)O (stereo not drawn) |  |  |  |  |  |  |  | inactive | 
16 | CCCCCCCCCCCCCCCCCC(=O)O |  | 13.3% and -12.8% and -7.59% | inactive |  | -4.53% and -8.3% and -3.54% | -9.45% (inactive) and 1.81% (inactive) and 3.06% (inactive) |  | inactive | inactive
17 | C=CCCCCCCCCC(=O)O | inactive | -10% | inactive | inactive | -3.51% | -16.4% (inactive) | -5.71% (inactive) | inactive | inactive
18 | CC1(C)S[C@@H]2[C@H](NC(=O)[C@H](N)c3ccccc3)C(=O)N2[C@H]1C(=O)O |  | -24.6% | inactive |  | -6.23% | -0.87% (inactive) |  |  | 
19 | Nc1cc(-c2ccncc2)c[nH]c1=O | inactive | 3.04% | inactive | inactive | -6.03% | -6.86% (inactive) |  | inactive | inactive
20 | N=C1N=C(N)c2cc3ccccc3cc21 | inactive | 12.6% | inactive | inactive | -9.13% | 48.9% (inactive) | 8.6% (inactive) |  | inactive
22 | O=C(Nc1ccccc1)c1cc([N+](=O)[O-])ccc1Cl |  |  |  | inactive | -9.1% | -13.8% (inactive) | 9.48% (inactive) | inactive | 
